# zVAD death inh = inhibitors of zVAD-triggered necroptosis, primary screen, L929 cells; L929 zVAD necroptosis rescue, ATP luminescence, 24 h; with zVAD 60 µM; viability rescue, % at 10 µM; 0.38% of 220,000 active;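 active = activation, scaled between plate controls, above about 75%, limit read from the data; inactive = activation under that limit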;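 also: 0% = zVAD with DMSO and 100% = DMSO alone without zVAD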
# HSV replic up = enhancers of HSV replication in host cells, fold increase, host cell viability | 0.005% of 220,000 active | AID 1956, 2009 | maximum fold increase | HSV replication augmentation in cells; in the data active = maximum fold increase above about 1.5; tested in PC3 cells
# m-calpain inh = inhibitors of pig calpain II, primary screen, biochemical, fluorogenic peptide substrate, 1536-well; purified calpain II, 30 min; inhibition, % at 16 µM; 0.37% of 220,000 active; AID 1236, 2008;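 active = inhibition above about 50%, limit read from the data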
# TNF death inh = inhibitors of TNF-alpha triggered necroptosis, primary screen, cell-based, Jurkat FADD-/-, single concentration | AID 463075, 2010 | activation (protection from cell death), % at 10 µM | Jurkat FADD-/- TNF necroptosis rescue, ATP luminescence, 24 h; 0 = TNF only, 100 = no-TNF cells | 0.068% of 220,000 active;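 active = activation, meaning protection from cell death, of at least 50% relative to plate controls; inactive = activation below 50%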;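 also: necroptosis triggered by 40 ng/mL TNF-alpha added together with compound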
# * marks the source's active call; other numbers are inactive results; i = inactive; · = not tested or not shown. An excerpt weighted towards active compounds, which were near 0.77% of everything screened.
SMILES,zVAD death inh,HSV replic up,m-calpain inh,TNF death inh
Cc1cc(NC(=O)CSc2ncnc3sc(C)c(C)c23)no1,3,i,-28,1
CCn1c(COc2ccc(Cl)cc2)nnc1SCc1ccc(C#N)cc1,0,i,-3,2
Cc1nc(N2CCN(c3ccccc3)CC2)nc2c1C(=O)CC(C)C2 (stereo unspecified),0,i,72*,-4
c1ccc2c(N3CCCCC3)nnc(N3CCCCC3)c2c1,-1,i,-205,78*
On1onc2c3cc(-c4ccccc4)nc3ccc21,23,·,82*,-8
Nc1n[nH]c(N)c1N=Nc1ccc(F)cc1,-1,i,51*,-2
O=C(Oc1ccc(Cl)c2cccnc12)N1CCCCC1,1,i,-6,-1
COc1ccc(NC(=O)CN(C)CC(=O)Nc2cccc(S(=O)(=O)N(C)c3ccccc3)c2)cc1,-1,i,10,0
O=C(CSc1nnnn1-c1ccc2c(c1)OCCO2)OC1CCCCC1,0,i,71*,0
Cc1c(O)ccc(C(=O)CN2C(=O)c3ccccc3C2=O)c1O,-1,i,78*,-11
O=C(Nc1ccc(F)cc1)c1ccccc1NS(=O)(=O)N1CCCC1,1,i,-17,1
COc1ccc(C(=O)COC(=O)c2ccc(OC)c(OC)c2)cc1OC,2,i,-36,3
S=C(Nc1ccccc1Oc1ccccc1)Nc1cccc(Cl)c1Cl,1,i,55*,-1
Clc1ccccc1-c1nnc2sc(-c3cccs3)nn12,1,i,52*,1
N#CC(C#N)=C1C=CC=CN1/C(=C\c1ccco1)C(=O)c1ccccc1,0,i,-37,7
CCc1ccc(NC(=O)c2noc3c2CCCCC3)cc1,6,·,-10,4
COc1ccc(S(=O)(=O)N2CCC(NC(=O)OCc3c(Cl)cccc3Cl)CC2)cc1,1,i,65*,-3
Nn1c(Cc2cccc3ccccc23)nnc1SCc1ccc(Cl)c(Cl)c1,·,i,55*,1
CC1(C)Oc2ccc3ccc(=O)oc3c2-c2cnoc21,2,i,-131,1
Cc1ccc(NC(=S)NC(C)CCc2ccccc2)cc1C (stereo unspecified),·,i,64*,-18
Cc1ccc(C2CC(=O)c3cnc(N4CCc5ccccc5C4)nc3C2)cc1 (stereo unspecified),0,i,21,-1
Cc1ccc(NC2=C/C(=N/S(=O)(=O)c3cccs3)c3ccccc3C2=O)cc1C,2,·,50*,-8
CCOC(=O)C1CCN(C(=O)COc2ccc(S(=O)(=O)N3CCCC3)cc2C)CC1,2,i,-13,1
Cc1ccc(-n2nnnc2C(=Cc2ccc(N(C)C)cc2)c2nnnn2-c2ccc(C)cc2)cc1,0,·,-30,-3
Cc1[nH]c2ccccc2c1CCN(Cc1cccnc1)C(=S)Nc1cccc(F)c1,-1,i,61*,1
SMILES,zVAD death inh,HSV replic up,m-calpain inh,TNF death inh
Cn1c(NCc2ccccc2)nc2c1c(=O)n(Cc1ccc(Br)cc1)c(=O)n2C,3,i,78*,-2
Oc1ccccc1N1CCN(CC(O)COCc2ccccc2Cl)CC1 (stereo unspecified),0,i,-17,1
CCOC(=O)CCNC(=O)Nc1ccc2nc(C)n(Cc3cccc(Cl)c3)c(=O)c2c1,0,i,66*,1
CC(C)CCN(C(=O)Nc1ccccc1)C(C)c1cccs1 (stereo unspecified),0,i,51*,0
Cc1cccc(Oc2ccc(Cl)cc2N)c1,0,i,50*,-3
CC(C)OC(=O)CSc1nnc(COc2ccc([N+](=O)[O-])cc2)n1C,1,i,52*,1
COc1ccc(CNc2nc3c(c(=O)n(Cc4ccc(Br)cc4)c(=O)n3C)n2C)cc1,1,i,89*,-12
O=C1c2cccc3cccc(c23)C(=O)N1CCN1CCN(C(=S)Nc2ccc(Cl)cc2)CC1,1,i,54*,1
Cc1noc(C)c1-c1nnc(-c2ccc(OC(F)(F)F)cc2)o1,1,i,-13,0
Cc1cccn2c(CN3CCNC(=O)CC3)c(C(=O)N(C)CCc3ccccc3)nc12,1,i,9,1
CN(CCc1ccccn1)C(=S)NC(=O)c1ccco1,0,i,52*,1
COc1ccc(Br)cc1/C=C/C(=O)c1ccc(NC(C)=O)cc1,88*,i,12,-7
COc1ccc(-n2c(CNc3ccc(C)cc3)nnc2SCC(=O)Nc2nc(-c3ccccc3)cs2)cc1,0,i,68*,-1
CCCCCCn1c(SCCCC)nc2c1c(=O)[nH]c(=O)n2C,0,i,19,-2
COc1ccc(N(CCC#N)C(=O)/C(C#N)=C\c2cccs2)cc1,-1,i,11,0
CC(=O)N(CC1CCCO1)c1nnc(-c2ccccn2)s1 (stereo unspecified),0,i,0,65*
CC(Sc1nnc(NCc2ccccc2)s1)C(=O)Nc1ccc2c(c1)C(=O)c1ccccc1C2=O (stereo unspecified),4,i,-50,80*
Nc1n[nH]c(N)c1N=Nc1ccccc1,-2,i,0,-4
COc1cccc(C2=CC(c3cccs3)n3nnnc3N2)c1 (stereo unspecified),-1,·,68*,-7
Nc1ncnc(Nc2ccccc2Cl)n1,1,i,-21,-1
CCc1ccc2nc(SCC(=O)Nc3nnc(C)s3)c(C)cc2c1,1,i,16,1
COCC(=O)n1nc(-c2ccccc2)nc1NCc1ccc(F)cc1,10,i,-10,3
O=C(N/N=C/c1ccc(Cl)c([N+](=O)[O-])c1)C1CC1,-1,i,54*,2
O=C(N/N=C/c1cc(Cl)cc([N+](=O)[O-])c1O)C1CC1,0,i,0,0
Cn1c(N)c(C(=O)COC(=O)CCC2CCCCC2)c(=O)n(C)c1=O,3,i,78*,1
O=c1nccc(SCc2ccc(Cl)cc2Cl)[nH]1,0,i,0,2
Cc1ccc(-c2csc(NC(=S)NC(=O)c3ccco3)n2)cc1,·,i,57*,-1
Cc1ccc(NC(=O)NCc2ccc3[nH]c(C)cc3c2)cc1,6,i,30,0
Nc1c(Cl)cc2c(c1Oc1ccccc1)C(=O)c1ccccc1C2=O,0,i,53*,-5
OC(c1ccccc1)c1nc2ccccc2s1 (stereo unspecified),6,i,-13,50*
